Molecules are shown by their SMILES.

Among the data in ChEMBL document CHEMBL1157539, “Thousands of chemical starting points for antimalarial lead identification” (Nature, 2010) are Inhibition values, retold here.

Holding throughout (format): functional
Assay [1] relates to Plasmodium falciparum. The assay is described as follows: GSK_TCMDC: Inhibition of Plasmodium falciparum 3D7 in whole red blood cells, using parasite LDH activity as an index of growth. Test compounds present at 2uM.
Assay [2] relates to Plasmodium falciparum. Nature of the assay: GSK_TCMDC: Inhibition of Plasmodium falciparum Dd2 in whole red blood cells, using parasite LDH activity as an index of growth. Test compounds present at 2uM.
The test system of a further assay is HepG2. Nature of the assay: GSK_TCMDC: Percent inhibition of human HepG2 cell line. Test compounds present at 10uM.

On to `CN1CCC(C(=O)Nc2cccc(-c3ccc(-c4nc5cc(F)ccc5[nH]4)cc3)c2)CC1`, for which the Inhibition in the assay on Plasmodium falciparum [1] turned out to be 100%; in the assay on Plasmodium falciparum [2], 51%; in the assay on HepG2 it was 12%.
The corresponding values for `COc1ccc(C2CCN(CCN3CCC(NC(=O)c4ccc(-c5cccc(C(F)(F)F)c5C(F)(F)F)cc4)CC3)CC2)c(OC)c1` are 100%, 61% and 35%.
For `CCOC(=O)C(C(C)=O)C(c1ccccc1)C(C(C)=O)C(=O)OCC` (centres undefined) the same measures were 95%, 14% and 6%.
Regarding `CCN(CC)C(=O)c1cccc(C=Cc2ccc(-c3c(C)[nH]c(C)c(Cl)c3=O)cc2)c1`, the Inhibition in the assay with Plasmodium falciparum [1] amounted to 96%; with Plasmodium falciparum [2], 96%; in the assay with HepG2 it was 9%.
`O=C(O)C(F)(F)F.O=[N+]([O-])c1cccc(CNCC2CCN(Cc3ccc(O)cc3)CC2)c1`: the values for the Inhibition in the assay with Plasmodium falciparum [1], in the assay on Plasmodium falciparum [2] and in the assay with HepG2 were 98%, 5% and 8%, respectively.
For `Cc1cccc2nc(-c3cccc(-c4cccc(CNCCN5CCNCC5)c4)c3)[nH]c12.O=C(O)C(F)(F)F` the same measures were 90%, 0% and 11%.
For `O=C(CCCCCNC(=O)c1ccc(O)c(-c2ccc(Cl)c(Cl)c2)c1)NCCc1ccc(Cl)c(Cl)c1`, the Inhibition with Plasmodium falciparum [1] is reported as 97%; in the assay with Plasmodium falciparum [2], 20%; with HepG2, 57%.
The corresponding values for `Clc1cccc(C=NN=c2cc[nH]c3ccccc23)c1` are 100%, 44% and 5%.
For `Nc1c(Cl)cc(C(O)CNCCCCCOCCCc2ccc3ncccc3c2)cc1Cl.O=C(O)/C=C/C(=O)O` (centres undefined) the same measures were 96%, 77% and 24%.
The corresponding values for `O=C(O)C(F)(F)F.O=S(=O)(Nc1ccc(-c2ccc(CN3CCCC3)cc2)cc1)c1cccc2cccnc12` are 91%, 10% and 37%.
As to `CCCOc1ccc(-c2nonc2NC(=O)c2ccccc2OC)cc1OCCC`, the Inhibition was found to be 98% in the assay with Plasmodium falciparum [1], 82% in the assay with Plasmodium falciparum [2] and 23% in the assay on HepG2.
For `CCOc1ccc(C(C)NC(=O)c2cc(Cl)ccc2OC)cc1OCC` (centres undefined) the same measures were 100%, 99% and 0%.
The corresponding values for `COc1ccc(CN2CCN(CCCCNC(=O)c3ccc(NC(=O)c4ccc(Cl)cc4)cc3)CC2)c(OC)c1` are 94%, 0% and 25%.
The corresponding values for `COc1ccc(-c2cccc(NC(=O)c3ccc(Cl)cc3)c2)cc1CNC(C)C.O=C(O)C(F)(F)F` are 100%, 44% and 53%.
As for `COc1ccc(S(=O)(=O)N2CCCC(C)C2)cc1N1CCN(C(=O)c2ccc([N+](=O)[O-])o2)CC1` (centres undefined), the results for the Inhibition in the assay with Plasmodium falciparum [1], in the assay on Plasmodium falciparum [2] and in the assay on HepG2 were 94%, 4% and 0%, respectively.
The corresponding values for `CC(C)c1ccc(-c2nc3cc(Cl)cnc3[nH]2)cc1` are 87%, 77% and 3%.
For the compound `COc1ccc(S(=O)(=O)N2CCC3(CC2)OCC(=O)NC3c2ccc(Cl)c(Cl)c2)cc1` (centres undefined), the Inhibition is on record as 91% with Plasmodium falciparum [1], 44% with Plasmodium falciparum [2] and 0% with HepG2.
For `O=C(/C=C/c1ccc(Cl)c(Cl)c1)NCCCCCN1CCC(C(=O)Nc2cccc(Cl)c2)CC1` the same measures were 100%, 0% and 48%.
The corresponding values for `CN1CCN(CCCN(Cc2cccc(-c3ccc(CNC4CCCC4)cc3)c2)C(=O)/C=C/c2ccccc2)CC1.O=C(O)C(F)(F)F` are 98%, 96% and 62%.
For `COc1ccc(Nc2nc(NCc3ccc(-n4ccnc4)cc3)cc(-c3ccc(OC)cc3)n2)cc1`, the Inhibition in the assay with Plasmodium falciparum [1] is listed as 96%; in the assay with Plasmodium falciparum [2] it was 25%; in the assay with HepG2, 8%.
For `CCC(C)NC(=O)CN1CN(c2ccccc2)C2(CCN(C(=O)c3ccc4ccccc4c3)CC2)C1=O` (centres undefined) the same measures were 95%, 78% and 0%.
On to `COc1ccccc1NC(=O)Nc1ccc(-c2ccc(-c3nc4cc(C(F)(F)F)ccc4[nH]3)cc2)cc1`, for which the Inhibition in the assay with Plasmodium falciparum [1] amounted to 100%; in the assay with Plasmodium falciparum [2], 61%; with HepG2, 52%.
As to `O=C(O)C(F)(F)F.Oc1ccc(CCCNc2nc(NCc3cccc4ccccc34)nc(N3CCNCC3)n2)cc1`, the Inhibition is listed as 100% with Plasmodium falciparum [1], 4% in the assay with Plasmodium falciparum [2] and 9% in the assay with HepG2.
